TDP1 cell noCPT: qHTS for Inhibitors of human tyrosyl-DNA phosphodiesterase 1 (TDP1): qHTS in cells in absence of CPT; DT40 Tdp1-/- hTDP1 cells, no CPT, ATP luminescence, 48 h; actives 15% (n = 420,000); Potency, µM (series often up to 46.2 µM), inactives show at the highest dose activity change, negative = growth inhibition, most hits filed as inhibitors; note: potency is the fitted concentration of half-maximal effect; nearly all actives have a fitted effect of over 55% in size
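Growth of hTDP1-complemented DT40 Tdp1-knockout cells is measured by ATP luminescence after at least 48 hr compound exposure at 37 °C, with DMSO substituting for the 20 nM CPT used in the parallel screen.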
IL-1B inflam inh: inflammasome signaling inhibition, IL-1 beta readout. THP-1 LPS/ATP IL-1B secretion, AlphaLISA, 16 h; stronger effect = lower value. activity change, % at 57.5 µM. actives 4.7% (n = 360,000). AID 743279; in the data active = activity change below about -50%; inconclusive = mostly about -30% to -49%
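Secreted IL-1B measured by AlphaLISA bead assay after 16 h compound exposure of THP-1 cells; compounds (final up to 57.5 uM) added 1 h before LPS (250 ng/mL) and ATP (1.25 mM) stimulation; lower signal means less secretion.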
HT1080NT lethal: kills 2HG-producing HT-1080-NT fibrosarcoma cells | HT-1080-NT fibrosarcoma viability, CellTiter-Glo ATP luminescence, 48 h | Potency, µM (highest dose often 46.1 µM), without a hit: at the top dose activity, negative = less viability, most hits filed as cytotoxic | actives 1.6% (n = 360,000) | AID 686970;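 note: NT is the 2HG producing partner of a matched IDH1 knockdown line; potency is the fitted concentration of half-maximal effect; 0% = DMSO-treated cells and -100% = media-only wells without cells; nearly all actives have a fitted effect of over 55% in size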
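Fibrosarcoma NT cells, 750 per well in 5% FBS RPMI, were exposed to compound for 48 hours. Viability: CellTiter-Glo luminescence.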
HT1080 IDH1KD tx: toxicity to HT-1080 IDH1 knockdown cells (counter line); actives 2% (n = 360,000); Potency, µM (top dose mostly 46.1 µM), without a hit: at the highest dose activity, negative = toxicity, hits mostly cytotoxic; HT-1080 IDH1 knockdown viability, ATP luminescence, 48 h;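 note: potency is the fitted concentration of half-maximal effect; 0% = DMSO wells and -100% = cell-free medium wells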
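Using the IDH1-knockdown HT-1080 line run in the same batch and compound series as the NT line, viability after 48 h at 37 °C was determined by CellTiter-Glo luminescence and expressed as % activity.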
TDP1 cell CPT: DT40-hTDP1 cell growth loss with CPT | chicken DT40 Tdp1-/-;hTDP1 cells + 20 nM CPT, ATP luminescence, 48 h | Potency, µM (highest dose often 46.2 µM), inactives show at the top dose activity change, negative = growth inhibition, hits mostly inhibitors | actives 12% (n = 420,000) | AID 686979; note: potency is the fitted concentration of half-maximal effect; nearly all actives have a fitted effect of over 55% in size
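Chicken DT40 Tdp1-/- cells stably complemented with human TDP1 were seeded at 400 cells/well in medium containing 20 nM camptothecin, exposed to pin-transferred compounds, and grown at 37 °C for at least 48 hr. Viability was read as ATP luminescence.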
An asterisk follows results filed as active; ? = inconclusive; . = no result given; [ ] = remark or other dose. This is a sample that favours compounds with a hit; in the whole collection about 19% have one here. Unless noted, calls come from the whole dose curve; as a rule, active = well fitted curve in the direction sought with a large enough effect; inconclusive = small, poorly fitted or top-dose-only effect, or another doubt; inactive = no such curve, though single readings can be large; an effect the other way counts as inactive or inconclusive. Unless noted, % is set by controls: 0 for no effect and ±100 for the full control effect.

SMILES	TDP1 cell noCPT	IL-1B inflam inh	HT1080NT lethal	HT1080 IDH1KD tx	TDP1 cell CPT
Cc1cc(=O)[nH]c(N/N=C/c2ccc(OC(=O)c3cccnc3)cc2)n1	-10%	19	2%	19%	1%
O=C(O)c1ccccc1-n1c(-c2ccccc2)cc2c1CCCC2=O	-6%	22	5%	-1%	-12%
NC(=O)C1CCN(C(=O)Nc2csc3ccccc23)CC1	-3%	30	-1%	6%	24%
COC(=O)Cc1c(C)c2ccc(OC3CCCCC3=O)c(C)c2oc1=O (stereo not given)	18µM*	-26	-24%	-13%	?
Cn1cc(CNC2CCN(c3cccc(NC(=O)c4cccnc4)c3)CC2)cn1	-2%	.	.	.	7%[9.04 µM]
COc1ccc(-c2noc(-c3ccccc3C(=O)NCc3ccco3)n2)cc1OC	15µM*	?	-4%	4%	?
CCCS(=O)(=O)NCc1c(C)ncc2c1CCN(C(=O)c1ccc(Cl)cc1)C2	-16%	.	.	.	-3%[9.04 µM]
COc1ccc(NC(=O)C2CCN(S(=O)(=O)c3cccc(-c4noc(C)n4)c3)CC2)cc1OC	21µM*	.	.	.	?
CCOc1ccccc1-c1nc(-c2ccc(NC(=O)c3ccc(Br)o3)cc2)no1	?	-18	?	?	23µM*
O=C(Nc1ccccc1)C(=O)Nc1ccc2c(c1)N(C(=O)C1CC1)CCC2	23µM*	-12	?	?	21µM*
COC(=O)[C@H](Cc1ccccc1)NC(=O)N1CCN(c2ccc(F)cc2)CC1	-22%	0	4%	1%	?
Cc1ccc2c(c1)N(C(=O)CCC(=O)NCCCN1CCN(C)CC1)CC(C)O2 (stereo not given)	12%	-15	-10%	6%	5%
COc1cccc(-c2nnc(NC(=O)c3ccc4ncsc4c3)o2)c1	15µM*	7	-16%	?	16µM*
COCCNC(=O)/C(C#N)=C/c1c(N2CCCCCC2)nc2ccccn2c1=O	?	-14	?	11%	-11%
CCN(C[C@H]1N[C@@](Cc2ccccc2)(C(=O)OC)[C@H]2C(=O)N(Cc3ccccc3)C(=O)[C@@H]12)C(=O)Nc1ccc(C)cc1	16µM*	-7	?	?	?
COc1ccc([C@H]2CC(=O)C=C(c3ccc(O)cc3)C2)cc1OC	21µM*	-17	3%	-10%	?
O=C1NCCOC(=O)[C@@H](Cc2ccc(F)cc2)C/C=C\C[C@@H]1CC(=O)N(CCO)Cc1ccccc1	21µM*	8	0%	1%	18µM*
CCN(C(=O)COC(=O)/C=C/c1nc2ccccc2s1)c1c(N)n(Cc2ccccc2)c(=O)[nH]c1=O	0%	-60*	-9%	0%	-22%
C[C@@H]1CCCCO[C@@H](CN(C)Cc2ccc(C(F)(F)F)cc2)[C@@H](C)CN([C@H](C)CO)C(=O)c2cc(N(C)C)ccc2O1	23µM*	-53*	-28%	-29%	23µM*
COCC1CCCCN1C(=O)c1ccc2oc(CCCc3ccccc3)nc2c1 (stereo not given)	23µM*	-5	-6%	-12%	18µM*
Cc1cc(/C=C(\C#N)C(=O)NCc2ccco2)c(C)n1C1CCCC1	?	-5	-2%	6%	-24%
O=c1[nH]cnc2c1ncn2[C@@H]1C[C@@H](O)[C@H](CO)O1	-27%	3	?	28%	?
Cc1ccc(CNC(=O)Cc2c(C)c3c(cc(C)c4c(C)coc43)oc2=O)cc1	-7%	.	.	.	0%
Cc1ccc(NC(=O)C2CCCC2)cc1Cl	-10%	-24	-7%	-15%	15%
CC(C)CC(=O)C1CCCN(C(=O)c2ccc3oc(Cc4ccccc4)nc3c2)C1 (stereo not given)	23µM*	-52*	-3%	-22%	23µM*
CC(C)c1ccc(NC(=O)N2CCc3ccccc3C2)cc1	?	-59*	0%	-26%	?
C[C@@]12C(=O)N(c3cccc(F)c3)C(=O)N1[C@H](c1ccc(F)cc1)[C@@H]1C(=O)N(C3CCCCC3)C(=O)[C@@H]12	?	-7	-6%	-12%	21µM*
